# In the antibiotic and cytotoxicity screens of Wong et al. (2023):
# Among all 39,000 compounds or so, about 3,300 (8.5%) were called active. Shown is part of a subset that was picked to be rich in actives.
# Tested on: HepG2
# Test: cytotoxicity call (relative viability < 0.9)
# Conditions: 10 µM
row,SMILES,cytotoxicity call
1,COc1ccc(N2CCN(c3nc(NCCO)nc(N4CCOCC4)n3)CC2)cc1,inactive
2,O=C(Nc1ccc2c(c1)[C@H]1C[C@H](CC(=O)N3CCc4ccccc4C3)O[C@@H](CO)[C@H]1O2)C1CCOCC1,inactive
3,C[C@@H]1CCCCO[C@@H](CN(C)Cc2ccc3c(c2)OCO3)[C@H](C)CN([C@H](C)CO)C(=O)c2cc(NS(=O)(=O)c3ccccc3)ccc2O1,active
4,C[C@@H]1CCCCO[C@H](CN(C)C(=O)Cc2ccccc2)[C@H](C)CN([C@@H](C)CO)C(=O)c2cc(NC(=O)NC3CCCCC3)ccc2O1,inactive
5,C[C@@H]1CCCCO[C@H](CN(C)CC2CCCCC2)[C@@H](C)CN([C@H](C)CO)C(=O)c2cc(NS(=O)(=O)c3cccs3)ccc2O1,inactive
6,C[C@@H]1CN([C@H](C)CO)C(=O)c2cc(NC(=O)Nc3ccc(C(F)(F)F)cc3)ccc2O[C@@H](C)CCCCO[C@H]1CN(C)S(C)(=O)=O,active
7,C[C@H]1CCCCO[C@H](CN(C)S(=O)(=O)c2ccc(Cl)cc2)[C@@H](C)CN([C@@H](C)CO)C(=O)c2cc(NC(=O)CCC(F)(F)F)ccc2O1,active
8,C[C@H](CO)N1C[C@H](C)[C@@H](CN(C)S(=O)(=O)c2cccs2)Oc2ccc(NC(=O)Cn3cnnn3)cc2C1=O,inactive
9,C[C@@H]1CN([C@H](C)CO)C(=O)c2cccc(NC(=O)c3ccc(-c4nccs4)cc3)c2O[C@@H]1CN(C)Cc1ccccc1,inactive
10,C[C@@H]1CCCCO[C@H](CN(C)C(=O)C2CCCCC2)[C@H](C)CN([C@@H](C)CO)C(=O)c2cc(NC(=O)Nc3ccc(F)cc3)ccc2O1,inactive
11,C[C@H](CO)N1C[C@H](C)[C@@H](CN(C)C(=O)Nc2ccc(C(F)(F)F)cc2)Oc2ccc(NS(=O)(=O)c3ccc(F)cc3)cc2C1=O,inactive
12,Nc1ncnc2nc[nH]c12,inactive
13,COc1ccccc1NC(=O)Nc1ccc2c(c1)C(=O)N(C)C[C@@H](OC)[C@H](C)CN(Cc1ccccc1Cl)[C@H](C)CO2,inactive
14,C[C@@H]1O[C@@H](O[C@H]2[C@H](O)[C@@H](O)[C@H](OC[C@H]3O[C@@H](OC(=O)[C@]45CCC(C)(C)C[C@@H]4C4=CC[C@H]6[C@@]7(C)CC[C@H](O[C@H]8OC[C@H](O)[C@H](O)[C@H]8O[C@H]8O[C@@H](C)[C@H](O)[C@@H](O)[C@H]8O)[C@@](C)(CO)[C@@H]7CC[C@@]6(C)[C@]4(C)CC5)[C@H](O)[C@@H](O)[C@@H]3O)O[C@@H]2CO)[C@H](O)[C@H](O)[C@H]1O,inactive
15,O=C(NCc1ccccc1)OCCO,inactive
16,COc1ccc(C(=O)Nc2cccc(CN3C(=O)[C@]4(O[C@H](CC(=O)N(CCO)Cc5ccccc5)[C@@H]([Si](C)(C)c5ccc(OC)cc5)[C@@H]4C)c4ccccc43)c2)cc1,active
17,C[C@@H]1CN([C@@H](C)CO)C(=O)c2cccc(NC(=O)C3CCCCC3)c2O[C@H]1CN(C)S(=O)(=O)c1cn(C)cn1,inactive
18,C[C@@H]1CN([C@H](C)CO)C(=O)c2cccc(NC(=O)c3nc4ccccc4s3)c2O[C@@H]1CN(C)C(=O)Nc1cccc2ccccc12,inactive
19,Cc1noc(C)c1S(=O)(=O)Nc1ccc2c(c1)CC(=O)N([C@@H](C)CO)C[C@@H](C)[C@H](CN(C)Cc1ccc3c(c1)OCO3)O2,inactive
20,CN1CCN(C(=O)C[C@H]2CC[C@@H]3[C@H](COC[C@H](O)CN3S(=O)(=O)c3cccc(F)c3)O2)CC1,inactive
21,C=CCOC(=O)[C@@H]1[C@H]2C(=O)O[C@H](c3ccccc3)[C@H](c3ccccc3)N2[C@H](c2ccc(OCCOC(=O)[C@@H]3C[C@@H]4C(=O)N5CCC[C@H]5C(=O)N4[C@@H]3c3ccc(O)cc3)cc2)[C@@]12C(=O)Nc1ccccc12,inactive

row,SMILES,cytotoxicity call
1,CC(=O)N(C)C1(c2ccccc2)CCN(CCC[C@]2(c3ccc(Cl)c(Cl)c3)CCCN(C(=O)c3ccccc3)C2)CC1,active
2,NC(CO)C(=O)O (configuration not stated),active
3,CCn1cc(-c2ccnc3[nH]c(-c4cccc(CN(C)C)c4)cc23)c(-c2ccc(NC(=O)N(C)C)cc2)n1,active
4,NNC(=O)c1cccc(C(F)(F)F)n1,inactive
5,COc1ccc(NC(=O)Nc2ccc3c(c2)CC(=O)N([C@H](C)CO)C[C@@H](C)[C@@H](CN(C)CC2CCCCC2)O3)cc1,active
6,O=C(C[C@H]1CC[C@H]2[C@@H](COC[C@@H](O)CN2S(=O)(=O)c2ccc(F)cc2)O1)NCCN1CCCCC1,inactive
7,C[C@H](CO)N1C[C@H](C)[C@H](CN(C)C(=O)Nc2ccccc2C(F)(F)F)OCc2cn(nn2)CCCC1=O,inactive
8,C[C@@H]1CCCCO[C@@H](CN(C)Cc2ccccc2)[C@@H](C)CN([C@@H](C)CO)C(=O)c2cc(NS(=O)(=O)c3ccc(Cl)cc3)ccc2O1,inactive
9,C[C@H]1CCCCO[C@@H](CN(C)C(=O)NC2CCCCC2)[C@@H](C)CN([C@@H](C)CO)C(=O)c2cc(NC(=O)NC3CCCCC3)ccc2O1,inactive
10,Cn1cnc(CCNC(=O)C[C@H]2CC[C@@H]3[C@H](COC[C@H](O)CN3C(=O)Nc3ccc(Cl)cc3)O2)c1,active
11,O=C(N[C@H](c1ccc(F)cc1)c1ccc2ccccc2n1)C1CCN(Cc2ccc3ccccc3n2)CC1,inactive
12,C[C@@H]1CN([C@@H](C)CO)C(=O)c2cc(NC(=O)NC3CCCCC3)ccc2O[C@@H](C)CCCCO[C@H]1CN(C)S(=O)(=O)c1cccs1,inactive
13,C[C@@H]1CCCCO[C@H](CN(C)CC2CCCCC2)[C@H](C)CN([C@H](C)CO)C(=O)c2cc(NC(=O)C3CCCCC3)ccc2O1,inactive
14,C[C@@H]1CN([C@H](C)CO)C(=O)c2cc(NC(=O)NC3CCCCC3)ccc2O[C@H]1CN(C)C(=O)Nc1cccc2ccccc12,inactive
15,CC(=O)N(C)C[C@H]1Oc2ncc(C#C[C@H](C)O)cc2C(=O)N([C@@H](C)CO)C[C@H]1C,inactive
16,C[C@@H]1CCCCO[C@@H](CN(C)C(=O)c2ccccc2)[C@H](C)CN([C@H](C)CO)C(=O)c2cc(NC(=O)Nc3ccc4c(c3)OCO4)ccc2O1,inactive
17,Cc1cc2n(n1)CCN(C(=O)[C@H]1CC[C@@H](N)C1)C2,inactive
18,CO[C@@H]1CN(C)C(=O)c2ccc(NC(=O)Nc3cccc(F)c3)cc2OC[C@@H](C)N(C(=O)Nc2cccc(F)c2)C[C@H]1C,inactive
19,CN(C)CCN1CCNCC1,inactive
20,O=C(C[C@@H]1C[C@H]2c3cc(NC(=O)c4cccnc4)ccc3O[C@H]2[C@@H](CO)O1)NCc1cc(F)ccc1F,inactive
21,CN(C)CC#Cc1ccc([C@@H]2[C@@H](CO)N3C(=O)CN(C(=O)c4cccnc4)C[C@H]23)cc1,inactive

row,SMILES,cytotoxicity call
1,C[C@H]1CCCCO[C@H](CN(C)Cc2ccncc2)[C@@H](C)CN([C@@H](C)CO)C(=O)c2cc(NC(=O)Nc3cccc4ccccc34)ccc2O1,inactive
2,C[C@H]1CN([C@@H](C)CO)C(=O)Cc2cc(NC(=O)c3ccncc3)ccc2O[C@H]1CN(C)S(=O)(=O)c1ccc(Cl)cc1,inactive
3,C[C@@H]1CCCCO[C@@H](CN(C)Cc2ccc(Cl)c(Cl)c2)[C@H](C)CN([C@@H](C)CO)C(=O)c2cc(NC(=O)Cc3ccccc3)ccc2O1,active
4,C[C@H](CO)N1C[C@H](C)[C@@H](CN(C)C(=O)Nc2cccc3ccccc23)OCCCC[C@H](C)Oc2ccc(NC(=O)C3CCCCC3)cc2C1=O,inactive
5,COc1cccc(S(=O)(=O)N(C)C[C@H]2Oc3ncc(C#CCC(C)C)cc3C(=O)N([C@@H](C)CO)C[C@@H]2C)c1,inactive
6,CC[C@H]1OC(=O)[C@H](C)[C@@H](O[C@H]2C[C@@](C)(OC)[C@@H](O)[C@H](C)O2)[C@H](C)[C@@H](O[C@@H]2O[C@H](C)C[C@H](N(C)C)[C@H]2O)[C@](C)(OC)C[C@@H](C)C(=O)[C@H](C)[C@@H](O)[C@]1(C)O,inactive
7,C[C@H](CO)N1C[C@H](C)[C@@H](CN(C)Cc2ccc(Cl)c(Cl)c2)Oc2c(NC(=O)Nc3ccccc3)cccc2C1=O,inactive
8,O=C1CN(S(=O)(=O)Cc2ccccc2)C[C@@H]2[C@@H](c3ccc(C#Cc4ccc(F)cc4)cc3)[C@@H](CO)N12,active
9,COc1cc(O)c2c(=O)c(OC)c(-c3ccc(OC)c(OC)c3)oc2c1,inactive
10,C[C@@H]1CCCCO[C@@H](CN(C)CC2CCCCC2)[C@@H](C)CN([C@H](C)CO)C(=O)c2cc(NC(=O)Cc3ccccc3)ccc2O1,inactive
11,Cc1ccc(S(=O)(=O)N(C)C[C@H]2Oc3ccc(NC(=O)CCCN(C)C)cc3C(=O)N([C@H](C)CO)C[C@H]2C)cc1,inactive
12,C=CC[C@@H](CC(=O)N[C@@H](CO)Cc1ccccc1)C(=O)NC[C@@H](OC(=O)[C@@H](CC=C)Cc1ccc(F)cc1)c1ccccc1,inactive
13,CCNC(=O)C[C@@H]1CC[C@@H]2[C@H](COC[C@H](O)CN2S(=O)(=O)c2ccc(Oc3ccccc3)cc2)O1,inactive
14,Cc1ccccc1S(=O)(=O)N1C[C@H](O)COC[C@@H]2O[C@@H](CC(=O)N3CCOCC3)CC[C@H]21,inactive
15,COC(=O)[C@@H](N)Cc1ccc(-n2cc(CCC(=O)NO)nn2)cc1,active
16,C[C@H](CO)N1C[C@H](C)[C@@H](CN(C)C(=O)Nc2ccc(F)cc2)OCc2ccccc2-c2c(n(C)c3ccccc23)C1=O,inactive
17,C[C@@H]1CCCCO[C@@H](CN(C)Cc2ccccc2)[C@@H](C)CN([C@H](C)CO)C(=O)c2cc(NC(=O)Nc3ccc(C(F)(F)F)cc3)ccc2O1,active
18,CCS(=O)(=O)Nc1ccc2c(c1)C(=O)N(C)[C@@H]1CC[C@H](CC(=O)NCc3ccc(OC)cc3)O[C@@H]1CO2,inactive
19,COc1ccc(NC(=O)Nc2ccc3c(c2)C(=O)N([C@H](C)CO)C[C@@H](C)[C@@H](CN(C)Cc2ccncc2)OCCCC[C@H](C)O3)cc1,inactive
20,Cc1cc(C)cc(C(=O)N(C)[C@H](Cc2ccc(-c3ccccc3)cc2)C(=O)N[C@@H](Cc2c[nH]c3ccccc23)C(=O)O)c1,inactive
